About 83,000 compounds went through this panel and 20% of them were active in at least one assay; those are over-represented in the sample as a whole.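 Results are percent growth after 48 hours of single-concentration exposure. 100 means growth as in untreated cells, lower positive values show inhibition; negative values down to -100 show cell death.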 Values without a mark were called inactive. Active and inactive are the calls of the source. How the source made its calls: active means growth percent below 10; inactive means the rest.
Key:
Assay in all cases: NCI-60 one-dose screen, 48 h (100 = growth as untreated, 0 = no growth, -100 = all killed)
Conditions in all cases: 10 µM unless noted
SK-MEL-2 melanoma = system: SK-MEL-2 melanoma
EKVX NSCLC = system: EKVX NSCLC
SN12C renal = system: SN12C renal
UO-31 renal = system: UO-31 renal
TK-10 renal = system: TK-10 renal
ACHN renal = system: ACHN renal
CAKI-1 renal = system: CAKI-1 renal
A498 renal = system: A498 renal
CCRF-CEM leukemia = system: CCRF-CEM leukemia
RPMI-8226 leukemia = system: RPMI-8226 leukemia
OVCAR-8 ovarian = system: OVCAR-8 ovarian
OVCAR-5 ovarian = system: OVCAR-5 ovarian
OVCAR-4 ovarian = system: OVCAR-4 ovarian
SK-OV-3 ovarian = system: SK-OV-3 ovarian
IGROV1 ovarian = system: IGROV1 ovarian
OVCAR-3 ovarian = system: OVCAR-3 ovarian
HS 578T breast = system: HS 578T breast
NCI/ADR-RES ovarian = system: NCI/ADR-RES ovarian
MOLT-4 leukemia = system: MOLT-4 leukemia

## COc1ccc(C(=O)/C=C/c2cccc(Cl)c2)cc1S(N)(=O)=O
SK-MEL-2 melanoma
  growth: 80.9%
EKVX NSCLC
  growth: -73.5% (active)
SN12C renal
  growth: -25.3% (active)
UO-31 renal
  growth: -67.6% (active)
TK-10 renal
  growth: -86.1% (active)
ACHN renal
  growth: -89.3% (active)
CAKI-1 renal
  growth: -9.94% (active)
A498 renal
  growth: 111%
CCRF-CEM leukemia
  growth: 6.96% (active)
RPMI-8226 leukemia
  growth: -5.22% (active)
OVCAR-8 ovarian
  growth: -70.3% (active)
OVCAR-5 ovarian
  growth: -17.8% (active)
OVCAR-4 ovarian
  growth: 46.4%
SK-OV-3 ovarian
  growth: 49.8%
IGROV1 ovarian
  growth: 6.51% (active)
OVCAR-3 ovarian
  growth: -58.8% (active)
HS 578T breast
  growth: 95.4%
NCI/ADR-RES ovarian
  growth: 14.3%

## COc1cc(OC)cc(-c2cc3ccc(N(C)C)cc3c(=O)[nH]2)c1
SK-MEL-2 melanoma
  growth: 33.6%
EKVX NSCLC
  growth: 47%
SN12C renal
  growth: 36.7%
UO-31 renal
  growth: 52.4%
TK-10 renal
  growth: 79.1%
ACHN renal
  growth: 31.2%
CAKI-1 renal
  growth: 34.2%
A498 renal
  growth: 121%
CCRF-CEM leukemia
  growth: 15.5%
RPMI-8226 leukemia
  growth: 29.2%
OVCAR-8 ovarian
  growth: 5.26% (active)
OVCAR-5 ovarian
  growth: 45.5%
OVCAR-4 ovarian
  growth: 72.6%
SK-OV-3 ovarian
  growth: 40.2%
IGROV1 ovarian
  growth: 29.3%
OVCAR-3 ovarian
  growth: 4% (active)
HS 578T breast
  growth: 47.3%
NCI/ADR-RES ovarian
  growth: 0.753% (active)

## COc1ccc(C(=O)/C=C/c2cc3c(cc2Br)OCO3)cc1S(N)(=O)=O
SK-MEL-2 melanoma
  growth: 89.2%
EKVX NSCLC
  growth: 4.57% (active)
SN12C renal
  growth: -12.5% (active)
UO-31 renal
  growth: -44.5% (active)
TK-10 renal
  growth: 16.8%
ACHN renal
  growth: -23% (active)
CAKI-1 renal
  growth: -20.2% (active)
A498 renal
  growth: 88.7%
CCRF-CEM leukemia
  growth: 5.43% (active)
RPMI-8226 leukemia
  growth: -13.6% (active)
OVCAR-8 ovarian
  growth: -21% (active)
OVCAR-5 ovarian
  growth: -7.93% (active)
OVCAR-4 ovarian
  growth: 28%
SK-OV-3 ovarian
  growth: 69%
IGROV1 ovarian
  growth: 3.7% (active)
OVCAR-3 ovarian
  growth: -57.5% (active)
HS 578T breast
  growth: 30.3%
NCI/ADR-RES ovarian
  growth: 13.8%

## CN1CCN(c2ccc(C(=O)/C=C/c3cc(C(F)(F)F)cc(C(F)(F)F)c3)cc2)CC1
SK-MEL-2 melanoma
  growth: -86.2% (active)
EKVX NSCLC
  growth: -73.2% (active)
SN12C renal
  growth: -79.8% (active)
UO-31 renal
  growth: -92.5% (active)
TK-10 renal
  growth: -88.7% (active)
ACHN renal
  growth: -99.2% (active)
CAKI-1 renal
  growth: -73.7% (active)
A498 renal
  growth: -70% (active)
CCRF-CEM leukemia
  growth: 5.57% (active)
RPMI-8226 leukemia
  growth: -19.4% (active)
OVCAR-8 ovarian
  growth: -93.4% (active)
OVCAR-5 ovarian
  growth: -95.8% (active)
OVCAR-4 ovarian
  growth: -23.8% (active)
SK-OV-3 ovarian
  growth: -89.5% (active)
IGROV1 ovarian
  growth: -36.6% (active)
OVCAR-3 ovarian
  growth: -54.4% (active)
HS 578T breast
  growth: 26.9%
NCI/ADR-RES ovarian
  growth: -39.3% (active)

## O=C(NNc1nc2cc(F)ccc2n2c(C(=O)N3CCN(C4CC4)CC3)ccc12)c1ncccn1
SK-MEL-2 melanoma
  growth: 57%
EKVX NSCLC
  growth: 22.8%
SN12C renal
  growth: 27%
UO-31 renal
  growth: 14.8%
TK-10 renal
  growth: 30.2%
ACHN renal
  growth: 12.2%
CAKI-1 renal
  growth: 17.7%
A498 renal
  growth: 75.9%
CCRF-CEM leukemia
  growth: 13.4%
RPMI-8226 leukemia
  growth: 25.1%
OVCAR-8 ovarian
  growth: 22.1%
OVCAR-5 ovarian
  growth: 38.4%
OVCAR-4 ovarian
  growth: 29.5%
SK-OV-3 ovarian
  growth: 22.1%
IGROV1 ovarian
  growth: 30.4%
OVCAR-3 ovarian
  growth: 57.7%
HS 578T breast
  growth: 66.5%
NCI/ADR-RES ovarian
  growth: 16.6%

## O=C(NNc1nc2cc(F)ccc2n2c(CN3CCCCC3)ccc12)c1cnccn1
SK-MEL-2 melanoma
  growth: -67.2% (active)
EKVX NSCLC
  growth: -78.2% (active)
SN12C renal
  growth: 1.01% (active)
UO-31 renal
  growth: -72.2% (active)
TK-10 renal
  growth: -92.7% (active)
ACHN renal
  growth: -98.3% (active)
CAKI-1 renal
  growth: -79.5% (active)
A498 renal
  growth: -87.9% (active)
CCRF-CEM leukemia
  growth: -16.2% (active)
RPMI-8226 leukemia
  growth: -2.84% (active)
OVCAR-8 ovarian
  growth: -84% (active)
OVCAR-5 ovarian
  growth: -69.5% (active)
OVCAR-4 ovarian
  growth: -45.5% (active)
SK-OV-3 ovarian
  growth: -63.7% (active)
IGROV1 ovarian
  growth: -3.63% (active)
OVCAR-3 ovarian
  growth: -45.9% (active)
HS 578T breast
  growth: 23.7%
NCI/ADR-RES ovarian
  growth: -31.5% (active)

## COCOc1cc2oc(C(=O)N[C@@H](Cc3ccccc3)C(O)C(=O)NCc3ccccc3)c(C)c(=O)c2cc1OCOC (stereo partly drawn)
SK-MEL-2 melanoma
  growth: 79.7%
EKVX NSCLC
  growth: 107%
SN12C renal
  growth: 51.9%
UO-31 renal
  growth: 87.1%
TK-10 renal
  growth: 63.2%
ACHN renal
  growth: 66.9%
CAKI-1 renal
  growth: 84.7%
A498 renal
  growth: -35.2% (active)
CCRF-CEM leukemia
  growth: 104%
MOLT-4 leukemia
  growth: 97.3%
RPMI-8226 leukemia
  growth: 99.3%
OVCAR-8 ovarian
  growth: 22.2%
OVCAR-5 ovarian
  growth: 91.8%
OVCAR-4 ovarian
  growth: 43.9%
SK-OV-3 ovarian
  growth: 33.4%
IGROV1 ovarian
  growth: 101%
OVCAR-3 ovarian
  growth: 99%
HS 578T breast
  growth: 71.4%
NCI/ADR-RES ovarian
  growth: 98.5%

## COc1cccc(COc2ccc(NC(=O)Nc3ccc(Cl)c(C(F)(F)F)c3)cc2)c1
SK-MEL-2 melanoma
  growth: 51.5%
EKVX NSCLC
  growth: 35.2%
SN12C renal
  growth: 33%
UO-31 renal
  growth: 7.91% (active)
TK-10 renal
  growth: 45.1%
ACHN renal
  growth: 11.2%
CAKI-1 renal
  growth: 24.2%
A498 renal
  growth: 35.3%
CCRF-CEM leukemia
  growth: 34.1%
MOLT-4 leukemia
  growth: 28.1%
RPMI-8226 leukemia
  growth: 13.5%
OVCAR-8 ovarian
  growth: 31.9%
OVCAR-5 ovarian
  growth: 69.8%
OVCAR-4 ovarian
  growth: 45.2%
IGROV1 ovarian
  growth: 25.8%
OVCAR-3 ovarian
  growth: 27.6%
HS 578T breast
  growth: 26.7%
NCI/ADR-RES ovarian
  growth: 47.1%

## C[C@H]1CN(C(=O)c2ccc3c(NNC(=O)c4ccncn4)nc4cc(F)c(F)cc4n23)CCN1
SK-MEL-2 melanoma
  growth: 53.4%
EKVX NSCLC
  growth: 15.7%
SN12C renal
  growth: 24.1%
UO-31 renal
  growth: 13.6%
TK-10 renal
  growth: 36.8%
ACHN renal
  growth: 8.98% (active)
CAKI-1 renal
  growth: 15.2%
A498 renal
  growth: 50.3%
CCRF-CEM leukemia
  growth: 10.9%
RPMI-8226 leukemia
  growth: 23.6%
OVCAR-8 ovarian
  growth: 17.2%
OVCAR-5 ovarian
  growth: 50.4%
OVCAR-4 ovarian
  growth: 34.7%
SK-OV-3 ovarian
  growth: 43.7%
IGROV1 ovarian
  growth: 33%
OVCAR-3 ovarian
  growth: 58.2%
HS 578T breast
  growth: 59.6%
NCI/ADR-RES ovarian
  growth: 3.96% (active)

— PubChem BioAssay (NCI)
